TRHR ag – qHTS for Small Molecule Agonists and Allosteric Enhancers of Human TRH Receptor: Primary Screen for Agonists; Thyrotropin-releasing hormone receptor (Homo sapiens), P34981; TRHR cells, calcium flux fluo-8, FDSS agonist mode; activation, % at 2 µM; 360,000 tested, 0.18% active; note: 0% is about no effect
Target sequence (P34981 whole entry, looked up): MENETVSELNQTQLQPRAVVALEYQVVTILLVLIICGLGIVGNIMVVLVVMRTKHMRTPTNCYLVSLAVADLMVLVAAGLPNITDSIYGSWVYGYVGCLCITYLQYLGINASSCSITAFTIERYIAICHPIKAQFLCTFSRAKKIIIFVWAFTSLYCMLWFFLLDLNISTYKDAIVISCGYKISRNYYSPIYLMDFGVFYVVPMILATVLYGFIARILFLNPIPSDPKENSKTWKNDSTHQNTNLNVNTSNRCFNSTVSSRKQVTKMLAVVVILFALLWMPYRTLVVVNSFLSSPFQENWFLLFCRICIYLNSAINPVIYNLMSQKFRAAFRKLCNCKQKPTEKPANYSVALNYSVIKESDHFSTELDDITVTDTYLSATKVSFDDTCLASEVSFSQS
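TRHR-expressing cells, plated overnight in medium with 10% serum, were loaded with fluo-8 calcium dye at room temperature. After a 10 s baseline, library compound was pin-added and calcium release was recorded kinetically (ex 480/em 530) as agonist response.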
TRHR PAM – qHTS for Small Molecule Agonists and Allosteric Enhancers of Human TRH Receptor: Primary Screen for Enhancers; enhancement, % at 2 µM; TRHR cells, fluo-8 calcium fluorescence, EC20 TRH enhancement; 360,000 tested, 0.66% active; AID 493056, 2011; in the data active = enhancement above about 30%; note: 0% is about no effect
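Enhancer read-out: after compound pinning and an initial kinetic agonist-mode read, an EC20 of TRH (10 nM final) was injected and fluo-8 calcium signal (Ex 480/Em 530) followed at 1 s/cycle for 100 cycles in TRHR-expressing cells.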
D1 potentiator – Potentiators of Human D1 Dopamine Receptor: qHTS. potentiation, % at 10 µM. D(1A) dopamine receptor (Homo sapiens), P21728. 360,000 tested, 0.036% active. AID 504651, 2011. HEK293 TREx D1 cells, calcium flux, dopamine EC20 potentiation; in the data active = potentiation above about 30%; note: 0% is about no effect
D1 antagonist – Antagonist of Human D 1 Dopamine Receptor: qHTS; D(1A) dopamine receptor (Homo sapiens), P21728; HEK293 TREx D1 cells, calcium flux, dopamine EC80; hits give low values; activity change, negative = inhibition, % at 10 µM; 360,000 tested, 3.2% active; AID 504652, 2011; in the data active = activity change below about -30%; note: % is set by controls: 0 for no effect and ±100 for the full control effect
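Tetracycline-induced HEK293 T-REx cells with force-coupled D1 receptor were loaded with a no-wash calcium dye. Compound was added after a 10 s baseline and read kinetically for 180 s; EC80 dopamine was then added and calcium flux followed another 180 s.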
D1 ag – Allosteric Agonists of the Human D1 Dopamine Receptor: qHTS; HEK293 T-REx D1 cells, calcium flux, agonist mode; 360,000 tested, 1% active; activation, % at 2 µM; note: 0% is about no effect
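Tetracycline-induced HEK293 TREx D1 cells, force-coupled to calcium signalling, were dye-loaded with a no-wash calcium kit. Compound was pin-added after a 10 s baseline. Fluorescence was read kinetically at 1 cycle/s for 180 s, with calcium rises flagged as agonism.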
Starred values were filed as active, the others as inactive. Hits are enriched below; roughly 4.6% of the tested compounds scored in any of these assays. Cut-off read from the data, not from the text of the source, unless noted: active = activation above about 30%; inactive = the rest.

CC(C)[C@H](NC(=O)c1ccccc1)C(=O)OCC(=O)NCCC1=CCCCC1 was read as TRHR ag 0, TRHR PAM 6, D1 potentiator 0, D1 antagonist 13 and D1 ag 0.
Cc1ccc(CN2COc3c(Cl)cc4c(-c5ccccc5)cc(=O)oc4c3C2)cc1 was read as TRHR ag 3, TRHR PAM 4, D1 potentiator -1, D1 antagonist -32* and D1 ag 6.
COc1cc(CNCc2ccncc2)cc(Br)c1OCc1ccccc1F was read as TRHR ag -1, TRHR PAM 4, D1 potentiator -5, D1 antagonist -31* and D1 ag 10.
Screening Cc1cc(Br)ccc1NC(=O)CN(C)C(=O)c1ccc(-n2cncn2)c([N+](=O)[O-])c1 returned TRHR ag 0, TRHR PAM 3, D1 antagonist -41* and D1 ag 1.
`CCc1ccc(NC(=O)CC2C(=O)OCCN2CC)cc1` (stereo unspecified) gave TRHR ag 1, TRHR PAM 8, D1 potentiator -5, D1 antagonist -75* and D1 ag -1.
Screening CC(=O)Nc1cccc(C(=O)OC(C(=O)c2ccc(C)c(C)c2)c2ccccc2)c1 (stereo unspecified) returned TRHR ag 1, TRHR PAM 4, D1 potentiator 7, D1 antagonist 19 and D1 ag 1.
Screening CC(OC(=O)C1CCC(=O)N1)C(=O)Nc1cc(Cl)cc(Cl)c1 (stereo unspecified) returned TRHR ag 0, TRHR PAM -4, D1 potentiator -14, D1 antagonist 42 and D1 ag 17.
`O=C(CCc1nc2ccccc2[nH]c1=O)OCc1ccc(S(=O)(=O)N2CCOCC2)cc1` gave TRHR ag 0, TRHR PAM 36*, D1 potentiator 1, D1 antagonist -7 and D1 ag 1.
Screening CCN(CC)S(=O)(=O)c1ccc(N2CCOCC2)c(NC(=O)COc2ccc(Cl)cc2)c1 returned TRHR ag 0, TRHR PAM -6, D1 potentiator -3, D1 antagonist -6 and D1 ag 2.
COc1ccccc1NS(=O)(=O)c1cc(NC(C)=O)ccc1N1CCCCC1 was read as TRHR ag 2, TRHR PAM -2, D1 potentiator 6, D1 antagonist 11 and D1 ag 4.
For CCc1ccc(C(=O)c2cnc3ccc(F)cc3c2S(=O)(=O)c2ccccc2)cc1 the results were TRHR ag 0, TRHR PAM -1, D1 potentiator -7, D1 antagonist -42* and D1 ag 2.
`Cc1cccc(NC(=O)CSC2=NN3CCCC(=O)N=C3S2)c1C` gave TRHR ag 1, TRHR PAM -3, D1 potentiator -8, D1 antagonist -33* and D1 ag 1.
O=C(NCc1cccc(C(F)(F)F)c1)c1ccc2c(c1)OCCO2 was read as TRHR ag -1, TRHR PAM -6, D1 potentiator -2, D1 antagonist -2 and D1 ag 2.
For COc1cc(CNC23CC4CC(CC(C4)C2)C3)ccc1OCc1ccccc1 the results were TRHR ag 6, TRHR PAM -3, D1 potentiator 3, D1 antagonist -40* and D1 ag 85*.
`CC(=O)Nc1cc[n+](C(C)C(=O)c2ccc(Cl)cc2)cc1` (stereo unspecified) gave TRHR ag 0, TRHR PAM -1, D1 potentiator -9, D1 antagonist -3 and D1 ag 4.
For O=C(NCCS(=O)(=O)N1CCCCCC1)c1ccc(F)cc1 the results were TRHR ag 0, TRHR PAM 30*, D1 potentiator -12, D1 antagonist -15 and D1 ag 1.
`O=C(COc1ccccc1)NCCc1csc(-c2ccc(Cl)cc2)n1` gave TRHR ag 0, TRHR PAM 2, D1 potentiator -3, D1 antagonist -49* and D1 ag 14.

High-throughput results (PubChem)
